51 compounds from PubChem BioAssay AID588342 (National Center for Advancing Translational Sciences (NCATS), 2011) can be followed below.

Molecules are shown by their SMILES. Out of some 360,000 compounds screened, about 25,000 (6.9%) were called active. Another 9% or so got no clear call; they are omitted. Many of the other results were omitted from the sample, so actives are more common in it than they were. A number with no mark means an inactive call. The call rests on the fitted dose curve; in most records, active means well fitted inhibition curve with a large enough effect; inconclusive means small, poorly fitted or top-dose-only effect; inactive means flat fitted curve, though single readings scatter.

Sequence of Luciferin 4-monooxygenase (Photinus pyralis) (P08659 whole entry, looked up): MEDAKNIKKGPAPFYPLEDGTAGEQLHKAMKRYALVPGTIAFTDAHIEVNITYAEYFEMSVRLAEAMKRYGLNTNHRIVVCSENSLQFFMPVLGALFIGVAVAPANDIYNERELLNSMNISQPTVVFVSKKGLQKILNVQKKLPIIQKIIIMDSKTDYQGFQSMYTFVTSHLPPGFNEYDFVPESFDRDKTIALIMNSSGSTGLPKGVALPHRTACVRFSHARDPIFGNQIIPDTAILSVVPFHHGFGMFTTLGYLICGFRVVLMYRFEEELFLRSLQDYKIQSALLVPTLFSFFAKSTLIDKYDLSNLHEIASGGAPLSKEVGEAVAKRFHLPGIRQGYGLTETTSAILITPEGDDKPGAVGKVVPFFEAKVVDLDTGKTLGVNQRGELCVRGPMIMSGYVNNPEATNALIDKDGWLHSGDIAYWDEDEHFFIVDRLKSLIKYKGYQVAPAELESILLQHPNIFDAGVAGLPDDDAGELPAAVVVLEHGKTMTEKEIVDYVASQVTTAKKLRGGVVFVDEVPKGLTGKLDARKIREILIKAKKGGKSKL

This assay concerns the target Luciferin 4-monooxygenase (Photinus pyralis) (UniProt P08659). The experiment in a line: qHTS profiling assay for firefly luciferase inhibitor/activator using purifed enzyme and Km concentrations of substrates (counterscreen for miR-21 project). Further: nearly all actives have a fitted effect of over 55% in size.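 On activity change, negative = inhibition: plate controls were vehicle for no effect and reference inhibitor for full effect.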 Particulars: purified FLuc, luminescence inhibition; series mostly up to 57.5 µM; activity change, negative = inhibition: at the top concentration. An excerpt: MLPCN Grant: 1 R21 NS059478-01 (miR-21 grant) Assay Provider: NCGC NCGC Assay Overview: Firefly (Photinus pyralis) luciferase is one of the most commonly used transcriptional reporters for a number of reasons. It is considered one of the more dynamically responsive reporters -that is, responsive to changes in reporter transcription - as it requires no post-translational modifications and is enzymatically active directly after protein synthesis (Wood, 1998). Additionally, the half-life of the luciferase protein is short relative to other reporter-gene products (Wood, 1995). Whereas reporters with long half-lives potentially allow for increased signal due to accumulation of reporter-gene product, once accumulated in the cell, dynamic changes in reporter-gene expression may be difficult to detect(Fan and Wood, 2007; Almond et al., 2004). It has been shown that wild-type P. pyralis luciferase has a half-life of approximately […] hours in mammalian cells (Thompson et al., 1991). Firefly luciferase reporter-gene assays are also generally considered one of the most sensitive assay types (Wood, 1995; Wood, 1998). Although light produced in a bioluminescence reaction is of lower intensity than that produced during fluorescence emission, this is offset by little to no background light inherent to luminescent assays. Thus the luciferase reporter can be expressed at much lower levels than fluorescent proteins while still providing robust signal. # However, it was initially observed, in 1991, by Thompson et al., that compounds that resemble the substrates of firefly luciferase (FLuc) can act as competitive inhibitors of the enzyme, and that these compounds, upon interaction with luciferase in the cell, can actually stabilize the protein and increase its half-life. Accumulated intracellular FLuc protein can be measured as an increase in luminescence signal, upon addition of detection reagents (which contain high concentrations of FLuc substrates) commonly used in high-throughput screening. In cell-based reporter gene assays that use FLuc as the reporter gene to quantitate the potential influence of a given compound against the target biology, this apparent increase in luminescence can mistakenly be interpreted as identification of a compound that is active against the target of interest. This is the case for the miR-21 FLuc reporter gene assay used to identify inhibitors of the miR-21 pathway (PubChem AID 2289) - compounds of interest will inhibit miR-21 biogenesis/expression or activity, and are identified by causing an increase in luminescence, due to increased FLuc translation. However, FLuc inhibitory compounds that stabilize the FLuc protein will give an identical read-out, making it difficult to distinguish compounds that are active against the target from those active against FLuc. Previous profiling work to determine the prevalence of compounds that affect FLuc enzymatic activity (PubChem AID 411) identified that ~3% of the MLSMR library (then at ~72K) inhibited FLuc. […] Since the MLSMR had grown to ~350K compounds, and since it was expected that a significant percentage of compounds found active in the miR-21 FLuc assay would be FLuc inhibitors, the library was screened for activity against FLuc using a biochemical assay of purified FLuc and KM concentrations of FLuc substrates (D-luciferin and ATP).
NCGC Assay Protocol Summary: Reagents: 50mM Tris acetate, pH 7.5; 10mM Mg acetate; 10uM D-luciferin (Sigma #L9504); 10uM ATP; 0.01% Tween-20; 0.05% BSA; 10nM P. pyralis luciferase (Sigma #L9506) Control compounds used were two known firefly luciferase inhibitors (compounds (2) and (5) in Auld et al., 2010), and DMSO. […]
(In general: In qHTS, concentration-response curves come from the screen itself.)
On to `CCCCCn1c(CCNC(=O)c2ccc(F)cc2)nc2ccccc21`, for which the “activity change, negative = inhibition” value was -3.86%. The same measure, in the same setting: the value for `COc1ccc(CN(C)C(=O)c2cc(-c3ccc(C)cc3C)nc3ccccc23)c(OC)c1OC` was -1.21%; that for `CC(OC(=O)Cc1ccc(F)cc1)C(=O)N1CCc2ccccc21` (stereo unspecified) was 1.31%; that for `CCC(C(=O)OC)n1cnc2c(oc3ccccc32)c1=O` (stereo unspecified) was -18%.

`CC(NC(=O)c1ccc(S(=O)(=O)Nc2ccccc2)cc1)c1ccc(S(N)(=O)=O)cc1` (stereo unspecified): the “activity change, negative = inhibition” value is 0.247%. As to `O=C(Nc1ccc(F)cc1)C(=O)c1cn(CC(=O)N2CCOCC2)c2ccccc12`, the Potency is 2.69 µM (active). Turning to `CCOc1ccc(N(C)S(=O)(=O)c2cc(-c3cnc(C)o3)ccc2OC)cc1`, the “activity change, negative = inhibition” value was -13.9%. With `COc1cccc(-c2nnc(NC(=O)c3ccc(S(=O)(=O)N(CC(C)C)CC(C)C)cc3)o2)c1`, the “activity change, negative = inhibition” value was 2.84%. For the compound `C=CCC1(CC=C)CCCN1C(=O)c1cc(COc2ccc(-n3cncn3)cc2)on1`, the “activity change, negative = inhibition” value is -3.43%.

As to `CN1CCC(=NNC(=O)c2ccc(N(Cc3ccc(Cl)cc3)S(C)(=O)=O)cc2)CC1`, the “activity change, negative = inhibition” value was -2.34%. Same read-out and setting: as for `COc1ccc(S(=O)(=O)N2CCOCC2)cc1NC(=O)Cc1c(F)cccc1Cl`, the figure is 4.57%. The same measure, in the same setting: as for `Cc1ccc(N(CC(=O)NCc2ccc(Cl)cc2)S(=O)(=O)N(C)C)cc1`, the figure is -13.2%; as for `O=c1c2ccccc2c(-c2ccc(F)cc2)nn1-c1ccc(C(F)(F)F)cc1`, 5.56%. Consider `CCOC(=O)NC(=O)/C(C#N)=C\c1ccccc1`, for which the “activity change, negative = inhibition” value is -8.09%. Still for that read-out and setting: as for `CCCCCCn1cc(C(=O)O)c(=O)c2cc(F)c(N3CCCCC3)cc21`, the figure is 1.99%. With `COc1cccc(-n2c(=O)c3c(C)c(C(=O)N(C)C)sc3n(Cc3cccc(C)c3)c2=O)c1`, the “activity change, negative = inhibition” value was -3.37%.

`O=C(/C=C/c1ccco1)Nc1ccc(Oc2ccccc2)cc1`: the Potency was 6.01 µM (active). For the compound `FC(F)(F)c1cnc(Oc2ccccc2-c2nnc(-c3ccc(Cl)cc3)o2)c(Cl)c1`, the “activity change, negative = inhibition” value was -19.2%. On the same count and under the same terms, as for `CCOc1ccc(Nc2oc(/C=C/c3ccc(F)cc3)nc2C#N)cc1`, the figure is -5.12%.

Regarding `COc1ccc(C(C#N)Nc2ccc(C)cc2)cc1` (stereo unspecified), the Potency is 1.69 µM (active). As for `COc1ccc(Br)cc1/C=N/NC(=O)c1cccc(S(=O)(=O)N2CCOCC2)c1`, the “activity change, negative = inhibition” value is 5.78%.

As to `CCOc1ccc(Nc2nc(Cl)nc(N3CCN(c4ccc(OC)cc4)CC3)n2)cc1`, the “activity change, negative = inhibition” value was -4.25%. Same read-out and setting: as for `Cc1cccc(S(=O)(=O)c2cn(Cc3ccccc3)c3cc(N4CCOCC4)c(F)cc3c2=O)c1`, the figure is -6.65%. The same measure, in the same setting: as for `O=C(Nc1cccc(Cl)c1)C1CCCN(c2cnccn2)C1` (stereo unspecified), the figure is 1.81%. In the case of `CCOc1ccccc1CNC(=O)C1CCCN(S(=O)(=O)c2ccc3c(ccn3C)c2)C1` (stereo unspecified), the “activity change, negative = inhibition” value was 1.69%. In the case of `Cc1nn2c(=O)cc(COC(=O)c3cccc(NC(=O)COc4ccccc4Cl)c3)nc2s1`, the Potency was 3.01 µM (active). Take `O=C(NNC(=S)NC1CC2CCC1C2)c1ccc(Cl)cc1` (stereo unspecified): the “activity change, negative = inhibition” value is -11.8%. On to `O=C(CSc1cccc[n+]1[O-])c1ccc(Cl)cc1`, for which the “activity change, negative = inhibition” value is -5.96%. Same read-out and setting: the value for `CN1CCN(C(=O)C(=O)c2cn(CC(=O)N3CCCC3)c3ccccc23)CC1` was 4.17%; that for `CCOC(=O)c1cc(-c2ccccc2)n(CCC(=O)Nc2ccccc2CC)c1C` was -1.81%.

For `COc1ccc(OCc2cc(C(=O)NCC3(C)COC3)no2)c(Cl)c1`, the Potency was 19 µM (active).

On to `Cc1ccc(C)c(N2CCN(c3ccc4cc(S(=O)(=O)N5CCC(C)CC5)ccc4n3)CC2)c1`, for which the “activity change, negative = inhibition” value was 0.974%. The same measure, in the same setting: the value for `COc1ccc(/C=C/CN2CCN(Cc3ccc(C)cc3)C(CCO)C2)cc1` (stereo unspecified) was -3.37%. Still for that read-out and setting: as for `Cc1ccc2cccc(NC(=O)C(C)Oc3ccc(C)c(C)c3)c2n1` (stereo unspecified), the figure is -7.04%; as for `CCc1c(-c2ccccc2)nc(N)c(C#N)c1-c1cccs1`, -1.39%. In the case of `Cc1ccc(Cl)cc1NC(=O)NC1COc2ccccc2C1` (stereo unspecified), the “activity change, negative = inhibition” value is 0.229%. As to `CC(=O)Nc1ccc(NC(=O)C(NS(=O)(=O)c2ccc3c(c2)OCCO3)C(C)C)cc1` (stereo unspecified), the “activity change, negative = inhibition” value was 2.54%. On to `CCC(C)c1ccc(NC(=S)N2CCCC2)cc1` (stereo unspecified), for which the Potency was 15.1 µM (active). As for `CCC(=O)N1CCc2cc(S(=O)(=O)NC(Cc3ccccc3)C(=O)NCc3ccccc3)ccc21` (stereo unspecified), the “activity change, negative = inhibition” value is 5.1%. Same read-out and setting: the value for `O=C(Nn1cnc2ccccc2c1=O)c1ccccc1` was 2.64%; that for `Cc1cc(C)cc(NC(=O)Cn2c(=O)c3ccccc3n3nncc23)c1` was 2.23%. Regarding `COc1ccc(C(=O)Nc2sc(C)c(C)c2CN2CCOCC2)cc1`, the Potency is 23.9 µM (active). For `CCN(CC)S(=O)(=O)c1ccc(N2CCOCC2)c(NC(=O)C(C)Oc2ccc(F)cc2)c1` (stereo unspecified), the “activity change, negative = inhibition” value is 4.08%. The same measure, in the same setting: the value for `O=C(CCCN1C(=O)c2ccccc2C1=O)Oc1ccc(Cl)cc1` was -5.24%.

`COC(=O)c1ccc(/C=N/NC(=O)C(=O)N2CCCCCC2)cc1`: the “activity change, negative = inhibition” value is -1.34%. Same read-out and setting: as for `COc1cn(CC(=O)Nc2cccc(C)c2C)c(CN2CCCCC2)cc1=O`, the figure is 0.302%. Turning to `Cc1cc2nn(-c3ccc(Cl)cc3)nc2cc1NC(=O)C(C)C`, the Potency is 0.379 µM (active).

Take `Cc1nn(-c2ccccc2)c(Cl)c1/C=C/C(=O)c1ccc(O)cc1`: the Potency was 12 µM (active). In the case of `Cc1ccc(C2=N/C(=C\c3ccc(OS(=O)(=O)c4ccc(C)cc4)cc3)C(=O)O2)cc1`, the “activity change, negative = inhibition” value is -0.259%. Same read-out and setting: the value for `CCOc1ccc(C(=O)CCC(=O)NC2=NCCS2)cc1` was -14%.

Regarding `O=C(Nc1ccn(Cc2ccccc2)n1)c1n[nH]c([N+](=O)[O-])c1Cl`, the Potency is 0.849 µM (active).
